An excerpt weighted towards active compounds, which were near 0.86% of everything screened.
CDC25B CDK2 inh = primary biochemical HTRF screen for blockers of M-phase inducer phosphatase 2 binding to CDK2/cyclin A; P30305+P24941; HTRF CDC25B-CDK2/CyclinA binding, anti-His/anti-Flag; stronger effect = higher value; z-score (no concentration beside the values); 0.72% of 94,000 active; in the data active = z-score above about 3.2
TAR Tat displ = TAR RNA-Tat peptide displacers, HIV-1, primary screen, biochemical, FRET, FAM/TAMRA-labeled Tat; 0.6% of 100,000 active; AID 1259389, 2018; HIV-1 TAR RNA, Tat peptide displacement FRET; stronger effect = higher value; z-score (no concentration beside the values); active = z-score of 3 or more in at least 2 runs
Active calls of the source: *; / = not tested or not shown.

SMILES | CDC25B CDK2 inh | TAR Tat displ
Cc1cc(NC(=O)CC(C)S(=O)(=O)c2ccc3c(c2)CCN3C(=O)C2CC2)no1 (stereo not drawn) | / | -0.6
CSc1cccc(NC(=O)CCc2nc3sc4c(c3c(=O)[nH]2)CCCCC4)c1 | / | 0.83
Cc1cccc(Nc2nc(-c3ccncc3)cs2)n1 | -0.7 | 2.5
CC(NC(=O)Nc1ccc(Br)cc1)c1c(-n2cccc2)sc2c1CCCC2 (stereo not drawn) | -0.89 | 1.6
O=C(O)c1cc(Nc2nc(-c3cccnc3)cs2)ccc1O | -5.7 | 4.4*
COc1cc2c(cc1OC)C1=C(C#N)CN(CCc3ccccc3)CN1CC2 | 2.1 | 0.19
NC(=O)C1CCN(C(=O)CCc2nc3sc4c(c3c(=O)[nH]2)CCCCC4)CC1 | / | 19*
COc1cc(C2C3=C(Nc4nc(N)[nH]c(=O)c42)c2ccccc2C3=O)ccc1O (stereo not drawn) | 2.7 | 5.6*
CC(C)c1ccc(S(=O)(=O)N2CCc3cc4ccccc4nc32)cc1 | -1.4 | -1.4
CCOc1ccc(-c2cc(C(=O)O)c3cc(Br)ccc3n2)cc1 | -2.4 | 1.9
O=C(CN1c2ccccc2S(=O)(=O)c2ccccc21)Nc1cc(F)ccc1F | / | -0.44
CCNc1nc(NCc2cccc(C)c2)c2cnn(C)c2n1 | / | 0.32
COc1cccc2c1Oc1[nH]c(-c3ccc(O)cc3)nc(=S)c1C2 | 0.26 | -0.64
O=C(c1ccco1)N1CCN(S(=O)(=O)c2ccc(F)cc2)CC1 | / | 17*
O=C(O)c1ccc2c(c1)C1C=CCC1C(c1ccc(Cl)cc1)N2 (stereo not drawn) | -0.83 | 19*
Cc1ccc(C2CC(=O)N3CN(Cc4cccnc4)CSC3=C2C#N)cc1 (stereo not drawn) | 5.2* | 0.43
Cc1c([N+](=O)[O-])sc2nc[nH]c(=O)c12 | -0.33 | 11*
Cc1c(C(=O)Cn2ccnc2)sc2ccc(Cl)cc12 | 14* | /
CCSc1nn2c(=O)cc(COc3cc(C)ccc3C)nc2s1 | 1.1 | 7.7*
Oc1ccc(/C=C/c2ccc(/C=C/c3ccc(O)cc3)c(Br)c2)cc1 | -0.23 | /
Cc1c(Cl)cccc1Nc1ccccc1C(=O)O | / | 1.1
O=C(Cn1cnc2nc3c(cc2c1=O)CCCC3)NCc1ccc2c(c1)OCO2 | / | 1.3
O=C(CCc1nnc2ccc(NCc3cccnc3)nn12)NC1CCCCC1 | / | 3
Cc1ccc(NC(=O)CSc2nc(-c3ccc(Cl)cc3)nc3cc(=O)[nH]n23)cc1C | / | 25
CCOc1ccc(OCC)c(NS(=O)(=O)c2ccc3c(c2)CC(C)N3C(C)=O)c1 (stereo not drawn) | / | 1.1
SMILES | CDC25B CDK2 inh | TAR Tat displ
COc1ccc(N2CSC3=C(C#N)C(c4c(OC)ccc5ccccc45)CC(=O)N3C2)c(OC)c1 (stereo not drawn) | 3.8* | 1.6
COc1cc(C2NC(=O)c3c(sc4c3CCN(C)C4)N2)ccc1O (stereo not drawn) | -0.03 | -8.1
COc1cccc2c1Oc1ncccc1N(C(=O)CCC(=O)O)C2 | 1.8 | 0.06
Cc1ccc(CN2CCC(CNC(=O)Nc3cc(C)cc(C)c3)C2)cc1 (stereo not drawn) | -2.4 | -1.4
CCCCOC(=O)c1c(N)n(-c2ccccc2OC)c2nc3ccccc3nc12 | 1.6 | /
Cc1c(CCOC(=O)C2C3CC4CC(C3)CC2C4)sc[n+]1CC(=O)c1ccc(Br)cc1 (stereo not drawn) | 9.1* | /
Cc1cc2c3c([nH]c2cc1S(=O)(=O)NCCN1CCCC1)CC(C)(C)CC3=O | / | -0.5
CC(=O)Oc1cc(-c2coc3cc(OC(C)=O)c(OC(C)=O)c(OC(C)=O)c3c2=O)cc(OC(C)=O)c1OC(C)=O | / | 25*
CCOC(=O)Cn1nc(SC)n2c(=O)c3c(nc12)-c1ccccc1CC3(C)C | -0.56 | -0.6
Cc1c(NS(=O)(=O)c2ccc(C3CCCCC3)cc2)c(-n2cnnc2)nn1C | -2.2 | 3.1
O=C(O)c1ccccc1Nc1cccc2c1C(=O)c1cccc(Nc3ccccc3C(=O)O)c1C2=O | / | 19*
O=c1cc(CSc2nnc(-c3ccc(Cl)cc3)o2)nc2sc(C3CC3)nn12 | -2.2 | 14*
OB(O)c1ccc(Oc2ccc(B(O)O)cc2)cc1 | 0.52 | /
O=S(=O)(NCc1ccc(-c2csnn2)cc1)c1cc(C(F)(F)F)cc(C(F)(F)F)c1 | -0.91 | /
CCc1nc2nc(C)cc(N3CCN(c4cccc(C)c4C)CC3)n2n1 | -0.72 | 1.1
Cc1cc(C)c2c(=O)cc(C(=O)NCC(c3ccc(C)o3)N3CCC(C)CC3)oc2c1 (stereo not drawn) | -1.1 | 0.76
O=C(Cn1c2ccccc2c2cn[nH]c(=O)c21)NCC1CCCO1 (stereo not drawn) | -1.4 | /
COc1ccc(-c2noc(-c3nnn(-c4cc(F)ccc4F)c3C)n2)cc1OC | / | -0.89
Cc1nn(Cc2ccccc2)c(=O)c2noc(C)c12 | / | -1
Cc1c(C(=O)Nc2ccc(F)cc2)sc2nc[nH]c(=O)c12 | / | 1.6
Cn1cc(NC(=O)NC2CCCCC2)c2ccccc2c1=O | 19* | 0.91
Cc1ccc(C)c(S(=O)(=O)NCCc2csc3nc(-c4ccc(F)cc4)nn23)c1 | / | 0.91
CCCCOC(=O)c1c(N)n(-c2ccc(OC)cc2)c2nc3ccccc3nc12 | 11* | 0.97
